Bioassay records: PubChem BioAssay, National Center for Advancing Translational Sciences (NCATS)
NS1 function inh – blocks influenza NS1 protein function | Potency, µM (titrated, usually from 46.1 µM) | actives 0.4% (n = 270,000) | AID 2326; calls by dose curve; also: actives are rising curves; nearly all actives have a fitted effect of over 50% in size
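Compounds were scored for reversing the slow growth caused by influenza A NS1 in S. cerevisiae, measured by optical density at 600 nm. Assay medium contained 2% galactose at pH 6.0; NS1-free yeast of the same strain were the positive control.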
Pf growth 48h – P. falciparum growth inhibition at 48 hours (one generation). actives 5.9% (n = 310,000). Potency, µM (top dose mostly 28.7 µM), usual class: inhibitors. P. falciparum luciferase growth in erythrocytes, 48 h. AID 504832
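First compound was added to culture medium, then infected red cells at 0.1% parasitemia and 2% hematocrit (final). After incubation at 37 C under 5% CO2, luciferase detection reagent was dispensed and light output recorded.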
Shiga inhibitor – blocks Shiga toxin action in Vero cells. inhibition, % at 38.7 µM. actives 9.2% (n = 290,000). AID 2315. Vero cells, Shiga toxin protein synthesis inhibition reporter; in the data active = inhibition mostly above about 28%, no sharp cut-off; inactive = mostly below about 43%
Cycloheximide cs – counter-screen for Shiga toxin inhibitors: cycloheximide protein synthesis inhibition; AID 2314; actives 12% (n = 300,000); max response, %; cell reporter, cycloheximide protein synthesis inhibition counterscreen; in the data active = max response mostly above about 13%, no sharp cut-off; inactive = mostly below about 14%; also: read at 38.3 µM for the half of the compounds with a filed dose
Pf growth 96h – P. falciparum growth inhibition at 96 hour, primary screen for plastid delayed-death inhibitors | actives 6.9% (n = 320,000) | AID 504834 | P. falciparum luciferase reporter growth, 96 h | Potency, µM (titrated, usually from 28.7 µM), hits mostly inhibitors
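Compounds incubated with erythrocytes infected by luciferase-expressing P. falciparum (2% hematocrit, 0.05% parasitemia final) for 96 hours, 37 C in 5% CO2. Growth inhibition scored as decreased luciferase luminescence.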
Giardia FBPA inh – Giardia lamblia aldolase inhibition. A8B2U2. purified Giardia FBPA. Potency, µM (top dose mostly 59.6 µM), most hits filed as inhibitors. actives 0.71% (n = 290,000). AID 2451; also: nearly all actives have a fitted effect of over 55% in size
Target sequence (A8B2U2 whole entry, looked up): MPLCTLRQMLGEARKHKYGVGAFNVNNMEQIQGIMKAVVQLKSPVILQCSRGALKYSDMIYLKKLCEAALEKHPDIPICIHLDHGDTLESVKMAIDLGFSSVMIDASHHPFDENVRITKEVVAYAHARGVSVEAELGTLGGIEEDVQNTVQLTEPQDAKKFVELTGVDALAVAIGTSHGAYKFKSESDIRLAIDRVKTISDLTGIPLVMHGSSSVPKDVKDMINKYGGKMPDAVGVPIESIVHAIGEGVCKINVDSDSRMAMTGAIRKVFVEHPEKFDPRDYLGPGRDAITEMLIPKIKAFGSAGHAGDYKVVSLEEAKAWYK
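40 nM FBPA preincubated 10 min at RT with compound (up to 57.5 uM final), then substrate plus GAPDH/TPI/NAD/arsenate coupling and diaphorase/resazurin added. Fluorescence read after 20 min at RT, 525/598 nm.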
Each line names hits and unclear results; the compound was inactive in the other large screens. This is a sample that favours compounds with a hit; in the whole collection about 21% have one here. Unless noted, calls follow the shape of the dose curve; as a rule, active = well fitted curve in the direction sought with a large enough effect; inconclusive = small, poorly fitted or top-dose-only effect, or another doubt; inactive = no such curve, though single readings can be large; an effect the other way counts as inactive or inconclusive.

CCc1c(C)nc2c(C#N)c[nH]n2c1=O	Pf growth 96h 0.522µM
CC(C)=CCc1c(O)cc(C)oc1=O	none (no result: NS1 function inh, Pf growth 48h, Shiga inhibitor, Cycloheximide cs, Pf growth 96h)
C[n+]1cccc(C(=O)Nc2ccccc2)c1	none
O=C1OCCC1N(C(=O)C1CC1)c1cccc(Cl)c1 (stereo not given)	none (no result: NS1 function inh, Pf growth 48h, Pf growth 96h)
COc1ccc(NC(=S)N(CCCN2CCOCC2)Cc2cn(C)c3ccccc23)cc1OC	Pf growth 48h inconclusive, Pf growth 96h 4.1µM
COC(=O)C1(Cc2ccccc2)NC(c2ccccc2C)C2C(=O)N(c3ccc4c(c3)OCO4)C(=O)C21 (stereo not given)	Pf growth 48h 12µM
CC(CCc1ccccc1)NCC(O)c1ccc(O)c(C(N)=O)c1 (stereo not given)	Pf growth 48h 13µM, Pf growth 96h inconclusive
Cn1c(COc2ccc(F)cc2)nc2ccccc21	Shiga inhibitor 68, Cycloheximide cs 43, Pf growth 96h inconclusive
CC1(C)SC2c3ccccc3C(=O)N2[C@@H]1C(=O)O (stereo not given in full)	Giardia FBPA inh inconclusive
CCc1ccc(CNC(=O)C2CCC(=O)N(CCc3ccc(Cl)cc3)C2)nc1 (stereo not given)	none (no result: Giardia FBPA inh)
O=C1N=C(N2CCCCC2)SC1=C1CCCCC1	Shiga inhibitor 113.9, Cycloheximide cs 32.9 (no result: Pf growth 96h)
O=C(CN1CCCC1)Nc1ccc(OCc2ccccc2)cc1	Cycloheximide cs 27
Cc1ccc2nc(SCc3ccc([N+](=O)[O-])cc3)nc(C)c2c1	none
Cn1c(SCC(=O)N2CCCC2)nnc1-c1ccc(S(=O)(=O)N2CCCC2)cc1	none
C/C(=N\NC(=O)c1nn(C)c(C)c1Br)c1ccc(NC(=O)C2CCCC2)cc1	Shiga inhibitor 107.2, Cycloheximide cs 40.6, Pf growth 96h 13.1µM (no result: Giardia FBPA inh)
Cc1cccc(-n2c(SCC(N)=O)nc3c(c2=O)C2(CCCC2)Cc2ccccc2-3)c1	none
CCOC(=O)C1CCCN(S(=O)(=O)c2ccc3ccccc3c2)C1 (stereo not given)	none (no result: Giardia FBPA inh)
O=C(CN1CCN(C(=O)c2ccco2)CC1)Nc1ccccc1	none
O=C(c1ccc(-c2cccc(Cl)c2Cl)o1)N1CCOCC1	Shiga inhibitor 133, Cycloheximide cs 37
CC1CC(C)CN(C(=O)C2CCN(S(=O)(=O)c3ccc4c(c3)CC(C)N4C(=O)C3CC3)CC2)C1 (stereo not given)	Pf growth 48h inconclusive
C/C(=N\Nc1nc(N)cc(Cl)n1)c1cccc(N)c1	Shiga inhibitor 39, Cycloheximide cs 52, Giardia FBPA inh inconclusive
Oc1ccc(Br)cc1-c1cc(-c2ccccc2)n[nH]1	Pf growth 48h 5.2µM, Cycloheximide cs 16, Pf growth 96h 3.3µM
Fc1ccc(Nc2nc3ccccc3s2)cc1	Shiga inhibitor 119.7, Cycloheximide cs 39.6 (no result: NS1 function inh)
COc1ccc(S(=O)(=O)N2CCCCC2)cc1NC(=O)C1CC1C (stereo not given)	none (no result: NS1 function inh, Shiga inhibitor, Cycloheximide cs, Giardia FBPA inh)
COc1ccc(CNC(=O)[C@H]2C[C@@H]2[C@H](NP(=O)(c2ccccc2)c2ccccc2)c2ccccc2)cc1OC	none (no result: NS1 function inh, Pf growth 48h, Shiga inhibitor, Cycloheximide cs, Pf growth 96h)
CC(=O)c1cccc(Nc2cc(C)nc3ccc(C)cc23)c1	Pf growth 48h 4.1µM, Pf growth 96h inconclusive
O=C(Cc1ccc(Cl)cc1)Nc1ccc(S(=O)(=O)N2CCOCC2)cc1	Pf growth 48h inconclusive
COc1ccc(OCC(=O)NNC(=O)Cn2c(=O)cnc3ccccc32)cc1	none (no result: NS1 function inh, Shiga inhibitor, Cycloheximide cs, Giardia FBPA inh)
COc1cc(/C=N/NC(=O)c2cc(C34CC5CC(CC(C5)C3)C4)[nH]n2)ccc1O	Pf growth 48h inconclusive, Pf growth 96h 12µM
O=C(Oc1ccccc1)N1CCC2(CC1)CN(c1ccncc1)C2	none (no result: NS1 function inh, Pf growth 48h, Shiga inhibitor, Cycloheximide cs, Pf growth 96h)
CC1(CCl)N([O-])C2=C(CCCC2)[N+]1=O (stereo not given)	Cycloheximide cs 14, Giardia FBPA inh inconclusive
O=C(NNC(=O)c1cccc2ccccc12)c1ccco1	none
CC1(C)C(=O)C=C[C@]2(C)[C@H]3CC[C@@]4(C)[C@H](c5ccoc5)OC(=O)[C@H]5O[C@]54[C@]3(C)[C@H](O)C[C@@H]12	Pf growth 48h 11.7µM, Cycloheximide cs 20.7, Pf growth 96h 8.28µM
Cc1ccc(S(=O)(=O)CC(c2ccccc2)N2CCCCC2)cc1 (stereo not given)	Pf growth 96h 10µM
CSCCC(NC(=O)C1CCC(C)CC1)C(=O)Nc1ccc(NC(C)=O)cc1 (stereo not given)	Pf growth 96h inconclusive
C=CCc1c(C)nn(CC(=O)O)c1-c1ccccc1	none
CSCC[C@H](NC(=O)OC(C)(C)C)C(=O)N1CCC(C(=O)NCC(=O)Nc2ccc(C)cc2)CC1	Pf growth 48h inconclusive
COc1cc(/C=C(/C#N)c2nc3ccccc3[nH]2)ccc1OC(=O)c1ccco1	Shiga inhibitor 81.6, Cycloheximide cs 27.6
Cc1nc(NC(=O)c2ccccc2)sc1C1(C)CC(c2ccccc2F)=NO1 (stereo not given)	NS1 function inh inconclusive, Pf growth 48h inconclusive, Shiga inhibitor 59.7, Cycloheximide cs 42.5, Pf growth 96h inconclusive
CC(=O)c1cc(-c2ccccc2)n(CCC(=O)NC2CCCC2)c1C	Pf growth 96h inconclusive (no result: NS1 function inh)
O=C1N(Cc2cccnc2)C[C@@H]2C[C@@H](c3cccc(C(F)(F)F)c3)N3CCC[C@@]123	Pf growth 48h inconclusive, Pf growth 96h 10µM
COc1cccc2cc(C(=O)c3ccccc3)oc12	Shiga inhibitor 166, Cycloheximide cs 68
COc1ccccc1Nc1ncnc2sccc12	none
CCN1CCN(Cc2ccc(NC(=O)Nc3ccccc3Cl)cc2)CC1	Shiga inhibitor 97, Cycloheximide cs 47
COc1cccc(CNC(=O)c2csc3c2CCCC3)c1	none (no result: Giardia FBPA inh)
Cc1cc(C)cc(NC(=S)Nc2cccc3ccccc23)c1	none (no result: Giardia FBPA inh)
CCOc1ccccc1NC(=O)c1ccc(Cl)c(NC(=O)CC(c2ccccc2)c2ccccc2)c1	Pf growth 48h inconclusive, Pf growth 96h 9.28µM
O=C(O)c1ccccc1Nc1ccc(OC(F)F)cc1	Shiga inhibitor 42.5, Cycloheximide cs 34.7 (no result: NS1 function inh)
COc1ccc(/C(O)=C2\C(=O)C(=O)N(c3cc(C)on3)C2c2ccc(OC)c(OC)c2)cc1OC (stereo not given)	Pf growth 96h inconclusive
COc1ccc(CCc2nnc(CCC(=O)N(C)Cc3ccnc4ccccc34)o2)cc1	Shiga inhibitor 23, Cycloheximide cs 30, Pf growth 96h inconclusive
COc1cc(C)ccc1OCc1cc(C(=O)NCc2ccncc2)no1	Shiga inhibitor 107, Cycloheximide cs 59 (no result: Giardia FBPA inh)
CN(C)c1ccc(-c2nccc(NCCN3CCOCC3)n2)cc1	none (no result: NS1 function inh, Pf growth 48h, Shiga inhibitor, Cycloheximide cs, Pf growth 96h)
Cc1ccnc(Sc2ccc([N+](=O)[O-])cn2)n1	Pf growth 48h inconclusive, Cycloheximide cs 10.1, Pf growth 96h 13.1µM
